Data from PubChem BioAssay AID743279 (National Center for Advancing Translational Sciences (NCATS), 2014).
Out of some 360,000 compounds screened, about 17,000 (4.7%) were called active. About 5% were inconclusive and are not listed. The sample holds actives, similar compounds and a random draw of the others, so the mix is not that of the screen. No stated cut-off is given here; in the data, active means activity change below about -50%; inconclusive means mostly about -30% to -49%; inactive means weaker than that.

assay: qHTS for Inhibitors of Inflammasome Signaling: IL-1-beta AlphaLISA Primary Screen; conditions: THP-1 LPS/ATP IL-1B secretion, 16 h; at 57.5 µM, hits give low values
Summary of the method: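 THP-1 cells pretreated 1 hr with compounds (up to 57.5 uM final), then stimulated with LPS (250 ng/mL final) plus ATP (1.25 mM final); secreted IL-1B measured by AlphaLISA after 16 hr, decreased signal indicating inhibition.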
On the % scale 0 is the no-effect control and ±100 the full control effect.

| SMILES | activity change |
| --- | --- |
| Cn1c(=O)[nH]c(=O)c2c1nc(N1CCN(CCO)CC1)n2CCSc1nc2ccccc2s1 | 10.2% (inactive) |
| CC1=C(C(=O)N2CCOCC2)CC(CC(=O)NCCCN(C)C)C(=O)N1Cc1ccc(C(C)(C)C)cc1 (centres undefined) | -21.9% (inactive) |
| O=C(COC(=O)c1ccccc1NC(=O)c1ccco1)Nc1ccc2c(c1)OC(F)(F)O2 | 22.1% (inactive) |
| O=C1N=C(N2CCOCC2)S/C1=C\C=C/c1ccccc1 | -18% (inactive) |
| COc1ccc(NC2CC(=O)N(C)C2=O)cc1 (centres undefined) | 19.6% (inactive) |
| CC(=NNC(N)=O)C1CC2CCC1CC2 (centres undefined) | -5.84% (inactive) |
| O=C(CSc1nnnn1-c1ccccc1)NCc1ccco1 | 2.34% (inactive) |
| COc1ccc(CCNC(=O)COC(=O)c2cnc(Cl)c(Cl)c2)cc1 | -11.2% (inactive) |
| C=C1C(=O)[C@]23C[C@H]1CCC2[C@@]1(C)C(C[C@@H]3O)[C@](C)(C(=O)O)CC[C@@H]1O (some centres undefined) | -91.2% (active) |
| O=C(CC1SC(N2CCCC2)=NC1=O)Nc1ccc(C(=O)NCCc2ccc(F)cc2)cc1 (centres undefined) | 17.8% (inactive) |
| Cc1nc2c(OCC(=O)C(C)(C)C)cccn2c1N(C)Cc1cccs1 | -25.2% (inactive) |
| CCCCC(C(=O)OCC(=O)c1ccc(OC)cc1)N1C(=O)c2ccccc2C1=O (centres undefined) | -57.4% (active) |
| CCOC(=O)C1(C)CCCN(C(=O)c2ccc(N(C)C)cc2)C1 (centres undefined) | 9.68% (inactive) |
| CC(C)c1ccc(NC(=S)NNc2ccc(Cl)c(C(=O)O)c2)cc1 | 20.7% (inactive) |
| O=[N+]([O-])c1ccc(C=NN=Cc2ccc([N+](=O)[O-])cc2)cc1 | -8.06% (inactive) |
| CCc1nc2ccc(C(=O)NC3CCN(Cc4ccccc4)CC3)cn2c1N(C)CCN1CCOCC1 | -15.7% (inactive) |
| CN(Cc1nc2ccccc2c(=O)[nH]1)Cc1cc(=O)oc2ccc3ccccc3c12 | 0.506% (inactive) |
| O=C(CN1C(=O)NC2(CCCCC2)C1=O)NCCC1=CCCCC1 | 21.6% (inactive) |
| O=C(Nc1cccc(NC(=O)c2cccc(F)c2)c1)c1ccccc1 | 15.3% (inactive) |
| CC1CN/C(=C\C(=O)c2ccc(Br)cc2)C(=O)N1 (centres undefined) | -2.3% (inactive) |

| SMILES | activity change |
| --- | --- |
| CC(C)n1ncc2c(C(=O)N3CCN(Cc4cccs4)CC3)cc(C3CC3)nc21 | -6.72% (inactive) |
| N#CCCN(C(=S)Nc1ccc(Cl)c(Cl)c1)C1CCCCC1 | -17.1% (inactive) |
| Cc1c(NC(=O)COC(=O)/C=C/c2cccc(F)c2)c(=O)n(-c2ccccc2)n1C | -1.18% (inactive) |
| COc1cccc(/C=N\Nc2nncc(-c3ccccc3)n2)c1 | -16.6% (inactive) |
| CC1(C)Cc2ccccc2-c2nc(CN3CCOCC3)[nH]c(=O)c21 | 0% (inactive) |
| S=c1[nH]nc(/C=C/c2ccccc2)o1 | -8.62% (inactive) |
| O=C(/C=C/c1cn(-c2ccccc2)nc1-c1ccc2c(c1)OCCO2)NCCCN1CCOCC1 | -92.2% (active) |
| Cc1onc(-c2ccccc2Cl)c1C(=O)OCC(=O)c1ccccc1 | -25.9% (inactive) |
| COc1ccc(NC(=O)COC(=O)C2COc3ccccc3O2)cc1 (centres undefined) | 8.76% (inactive) |
| CCC(=O)Nc1nc2ccccc2n1Cc1ccccc1C | -56% (active) |
| COc1cc(S(=O)(=O)N(Cc2cccs2)C2CC2)ccc1-n1cnnn1 | 0% (inactive) |
| Cc1cc(Br)ccc1NC(=O)c1sc2ncn(CC(=O)N3CCN(c4ccccn4)CC3)c(=O)c2c1C | 28.3% (inactive) |
| Clc1cccc(-c2nc(NCC3CCCO3)c3ccccc3n2)c1 (centres undefined) | -76.8% (active) |
| CCOc1ccc(C(=O)Nc2cccc(SC)c2)cc1 | -79.8% (active) |
| COc1ccc(C(=O)NCC2CCCO2)cc1S(=O)(=O)NCc1ccc(Cl)cc1 (centres undefined) | -8.62% (inactive) |
| N#CC1=C(N)Oc2cc(O)ccc2C1C1CCCCC1 (centres undefined) | 50.4% (inactive) |
| CCC(C(=O)NC1CCCC1)N(C(=O)c1snc(C(N)=O)c1N)c1ccc2c(c1)OCCO2 (centres undefined) | -12.2% (inactive) |
| O=C(NCCCN1CCOCC1)c1ccc([N+](=O)[O-])cc1[N+](=O)[O-] | 47.3% (inactive) |
| COc1cc2c(cc1OC)CN(C(=O)c1ccc(S(=O)(=O)N3CCCCCC3)cc1)CC2 | -4.82% (inactive) |
| CC(=O)OC1CCC2(C)C(=CCC3C4CC(=O)N(O)C(=O)C4(C)CCC32)C1 (centres undefined) | -9.48% (inactive) |

| SMILES | activity change |
| --- | --- |
| C[C@@H]1Cn2cnc(C(=O)Nc3ccc(CNC(=O)OC(C)(C)C)cc3)c2C(=O)N1 | -13.5% (inactive) |
| CCc1nc2c(OCc3ccc(Cl)cc3Cl)cccn2c1N(C)C(=O)C(C)C | -84.1% (active) |
| CC(OC(=O)c1ccc(NC(=O)CC#N)cc1)C(=O)Nc1ccc(S(=O)(=O)N2CCCC2)cc1 (centres undefined) | -25.9% (inactive) |
| C=CCOc1c(Br)cc(/C=N\n2nnnc2N)cc1OC | 0% (inactive) |
| COc1ccc(NC(=O)CN2C(=O)CSc3ccc(S(=O)(=O)N4CCC(C)CC4)cc32)cc1 | -67.1% (active) |
| COc1ccccc1C(=O)NCCC(=O)NC1=NCCS1 | 22% (inactive) |
| CCCS(=O)(=O)NC(=O)C1(C)CCCN(C(=O)c2cccs2)C1 (centres undefined) | 1.15% (inactive) |
| CCOC(=O)[C@]12CCCC=C1N(CCC1=CCCCC1)C(=O)[C@H](CC(=O)NCCCOC)C2 | 60.5% (inactive) |
| COc1ccc2sc(N(CCCN(C)C)C(=O)c3ccc(S(=O)(=O)N(C)C4CCCCC4)cc3)nc2c1 | -72.4% (active) |
| CCC(C(=O)NCc1ccccc1)n1c(Cc2cc(F)cc(F)c2)nc2ccccc21 (centres undefined) | -4.41% (inactive) |
| O=C1c2cccc3c([N+](=O)[O-])ccc(c23)C(=O)N1CC1CCCO1 (centres undefined) | -98.7% (active) |
| Cc1[nH]c2ccccc2c1C(=O)c1cc([C@H](NC(=O)OC(C)(C)C)C(C)C)sc1N | -6.92% (inactive) |
| CCOc1ccc(CCN2C(=O)c3cccnc3C2=O)cc1OCC | -0.139% (inactive) |
| COC(=O)[C@@]1(Cc2ccc(OC)cc2)[C@H]2c3cc(C(=O)N4CCCC4)n(Cc4ccc(OC(F)(F)F)cc4)c3C[C@H]2CN1C(=O)c1ccccc1 | 0% (inactive) |
| O=C(CN1CCN(Cc2ccccc2)CC1)Nc1ccc(F)c(F)c1 | -7.81% (inactive) |
| COC(C)(C)[C@]12CC(O)(C(C)C)ON1[C@H]1CCCCC1N2O (some centres undefined) | 8.62% (inactive) |
| Cc1cccc(N(CC(=O)N2CCCC2)S(C)(=O)=O)c1C | 25% (inactive) |
| CCOC(=O)[C@]12CCCC=C1N(CCC1=CCCCC1)C(=O)[C@H](CC(=O)N1CCN(C(=O)c3ccco3)CC1)C2 | -5.52% (inactive) |
| COc1ccc(NC(=S)NCC2CCN(c3ccc(OC)cc3)C2)cc1 (centres undefined) | -82.6% (active) |
